{
  "source": "the supplement of paper PMC11732987",
  "about": "“Enantioselective OTUD7B fragment discovery through chemoproteomics screening and high-throughput optimisation” (Communications Chemistry, 2025)",
  "experiment_in_all_cases": "log2 ratio of Biotin-Ahx-Ub-VS probe labelling (fragment/DMSO); higher = less target engagement (more negative = stronger competition), active = hit call of the paper (q ≤ 0.05, log2 ratio ≤ -1)",
  "settings_in_all_cases": "compound concentration: 200 uM; treatment time: 3 h",
  "key": {"[1]": {"target": "T1, ALG13 (UniProt Q9NP73)", "T1 sequence (whole entry)": "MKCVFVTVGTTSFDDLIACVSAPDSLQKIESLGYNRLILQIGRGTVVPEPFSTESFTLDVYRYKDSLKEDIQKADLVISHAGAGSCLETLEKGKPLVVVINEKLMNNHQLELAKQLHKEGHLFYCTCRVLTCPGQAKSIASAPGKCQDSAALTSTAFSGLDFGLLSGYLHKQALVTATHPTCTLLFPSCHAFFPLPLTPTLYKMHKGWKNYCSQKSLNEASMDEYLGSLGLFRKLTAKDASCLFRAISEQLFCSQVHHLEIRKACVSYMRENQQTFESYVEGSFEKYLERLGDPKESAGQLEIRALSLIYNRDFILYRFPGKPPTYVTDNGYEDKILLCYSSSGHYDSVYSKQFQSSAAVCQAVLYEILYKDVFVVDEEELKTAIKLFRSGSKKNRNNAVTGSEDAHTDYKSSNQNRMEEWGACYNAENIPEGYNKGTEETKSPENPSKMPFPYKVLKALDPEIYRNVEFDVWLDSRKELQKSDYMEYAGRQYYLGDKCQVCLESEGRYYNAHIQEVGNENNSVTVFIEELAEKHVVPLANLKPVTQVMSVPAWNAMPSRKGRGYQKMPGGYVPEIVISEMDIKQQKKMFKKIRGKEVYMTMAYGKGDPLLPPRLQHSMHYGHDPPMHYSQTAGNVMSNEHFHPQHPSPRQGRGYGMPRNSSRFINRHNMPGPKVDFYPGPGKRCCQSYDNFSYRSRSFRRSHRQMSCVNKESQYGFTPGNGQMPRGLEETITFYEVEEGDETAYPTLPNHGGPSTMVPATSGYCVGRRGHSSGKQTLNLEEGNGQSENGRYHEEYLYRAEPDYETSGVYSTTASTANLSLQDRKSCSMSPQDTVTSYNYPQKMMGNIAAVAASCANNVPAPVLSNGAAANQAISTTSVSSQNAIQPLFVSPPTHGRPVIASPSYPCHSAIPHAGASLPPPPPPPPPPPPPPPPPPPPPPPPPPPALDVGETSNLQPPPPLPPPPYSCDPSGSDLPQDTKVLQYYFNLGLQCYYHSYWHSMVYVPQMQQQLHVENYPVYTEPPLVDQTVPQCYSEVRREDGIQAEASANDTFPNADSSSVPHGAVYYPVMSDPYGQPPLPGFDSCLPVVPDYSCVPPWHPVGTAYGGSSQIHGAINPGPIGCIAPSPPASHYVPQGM", "method_in_brief": "(§1)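 Average log2 ratios of fragment over vehicle were obtained by unpaired t-test from global-median-normalised Spectronaut label-free quantities. Proteins with ≥2 unique peptides were included. HEK293T lysate (495 µg per sample) was treated in triplicate with fragment at 200 µM or vehicle for 3 h, then with Biotin-Ahx-Ub-VS at 0.5 µM final for 1 h, and labelled DUBs were NeutrAvidin-enriched and run by diaPASEF LC-MS/MS.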"}, "[2]": {"target": "ATXN3 (UniProt P54252)", "sequence (P54252 whole entry)": "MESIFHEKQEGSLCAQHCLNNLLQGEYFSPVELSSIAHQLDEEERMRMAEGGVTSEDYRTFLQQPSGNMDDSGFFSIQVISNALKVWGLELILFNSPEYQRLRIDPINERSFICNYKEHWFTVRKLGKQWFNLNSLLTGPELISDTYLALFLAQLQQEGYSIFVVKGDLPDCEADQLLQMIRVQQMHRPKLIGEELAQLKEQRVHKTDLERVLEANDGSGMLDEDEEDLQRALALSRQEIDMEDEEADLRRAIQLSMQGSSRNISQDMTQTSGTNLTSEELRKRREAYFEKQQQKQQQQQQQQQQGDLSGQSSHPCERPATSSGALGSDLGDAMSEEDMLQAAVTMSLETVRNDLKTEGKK", "method_in_brief": "as §1"}, "[3]": {"target": "T2, BAP1 (UniProt Q92560)", "T2 sequence (whole entry)": "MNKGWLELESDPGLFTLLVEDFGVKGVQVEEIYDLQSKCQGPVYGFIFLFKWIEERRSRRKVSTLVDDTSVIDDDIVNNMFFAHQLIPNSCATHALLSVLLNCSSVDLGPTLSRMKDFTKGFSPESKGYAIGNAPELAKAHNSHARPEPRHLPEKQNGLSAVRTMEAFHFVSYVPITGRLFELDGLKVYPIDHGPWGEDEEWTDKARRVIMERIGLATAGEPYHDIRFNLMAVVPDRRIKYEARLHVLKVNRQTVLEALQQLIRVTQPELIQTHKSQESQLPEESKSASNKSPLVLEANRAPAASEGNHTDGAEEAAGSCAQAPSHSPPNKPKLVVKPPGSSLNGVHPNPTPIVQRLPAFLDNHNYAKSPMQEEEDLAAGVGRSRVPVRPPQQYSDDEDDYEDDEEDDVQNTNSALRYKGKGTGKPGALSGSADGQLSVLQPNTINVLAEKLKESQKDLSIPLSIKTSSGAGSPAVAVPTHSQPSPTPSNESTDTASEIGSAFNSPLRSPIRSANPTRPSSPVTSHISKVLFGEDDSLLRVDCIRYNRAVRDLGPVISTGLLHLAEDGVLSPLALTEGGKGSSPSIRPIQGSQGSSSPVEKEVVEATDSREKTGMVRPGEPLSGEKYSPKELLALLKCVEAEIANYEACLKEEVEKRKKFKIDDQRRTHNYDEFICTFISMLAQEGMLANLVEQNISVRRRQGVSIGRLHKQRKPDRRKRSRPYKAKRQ", "method_in_brief": "as §1"}, "[4]": {"target": "EIF3F (UniProt O00303)", "sequence (O00303 whole entry)": "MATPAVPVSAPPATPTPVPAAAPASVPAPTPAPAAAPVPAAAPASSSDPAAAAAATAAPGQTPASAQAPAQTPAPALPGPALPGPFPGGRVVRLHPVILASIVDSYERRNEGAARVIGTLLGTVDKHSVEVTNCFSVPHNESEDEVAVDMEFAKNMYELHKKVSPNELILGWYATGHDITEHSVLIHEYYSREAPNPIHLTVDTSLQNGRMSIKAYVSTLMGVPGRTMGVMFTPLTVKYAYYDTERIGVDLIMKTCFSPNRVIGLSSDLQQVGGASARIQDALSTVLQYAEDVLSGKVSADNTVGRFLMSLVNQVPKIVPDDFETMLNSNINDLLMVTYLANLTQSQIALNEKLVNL", "method_in_brief": "as §1"}, "[5]": {"target": "EIF3H (UniProt O15372)", "sequence (O15372 whole entry)": "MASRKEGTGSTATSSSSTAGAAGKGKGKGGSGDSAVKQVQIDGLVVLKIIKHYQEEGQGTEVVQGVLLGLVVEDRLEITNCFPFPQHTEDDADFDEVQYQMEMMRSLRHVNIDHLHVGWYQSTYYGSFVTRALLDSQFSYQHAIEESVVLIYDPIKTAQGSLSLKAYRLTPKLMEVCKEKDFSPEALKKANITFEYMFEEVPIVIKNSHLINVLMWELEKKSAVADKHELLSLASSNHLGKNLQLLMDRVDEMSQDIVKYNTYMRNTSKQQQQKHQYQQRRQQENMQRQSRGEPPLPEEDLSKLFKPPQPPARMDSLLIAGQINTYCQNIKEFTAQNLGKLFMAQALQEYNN", "method_in_brief": "as §1"}, "[6]": {"target": "T3, FAM105A (UniProt Q9NUU6)", "T3 sequence (whole entry)": "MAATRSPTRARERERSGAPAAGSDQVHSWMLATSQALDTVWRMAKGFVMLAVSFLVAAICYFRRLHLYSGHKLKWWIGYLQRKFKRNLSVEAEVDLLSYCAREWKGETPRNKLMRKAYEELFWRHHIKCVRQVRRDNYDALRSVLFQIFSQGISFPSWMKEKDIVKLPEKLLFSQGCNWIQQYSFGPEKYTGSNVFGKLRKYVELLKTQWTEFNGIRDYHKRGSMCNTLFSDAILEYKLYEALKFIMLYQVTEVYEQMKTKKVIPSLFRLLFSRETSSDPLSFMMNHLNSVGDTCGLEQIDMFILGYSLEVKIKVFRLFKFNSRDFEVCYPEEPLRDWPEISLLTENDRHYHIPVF", "method_in_brief": "as §1"}, "[7]": {"target": "OTUB1 (UniProt Q96FW1)", "sequence (Q96FW1 whole entry)": "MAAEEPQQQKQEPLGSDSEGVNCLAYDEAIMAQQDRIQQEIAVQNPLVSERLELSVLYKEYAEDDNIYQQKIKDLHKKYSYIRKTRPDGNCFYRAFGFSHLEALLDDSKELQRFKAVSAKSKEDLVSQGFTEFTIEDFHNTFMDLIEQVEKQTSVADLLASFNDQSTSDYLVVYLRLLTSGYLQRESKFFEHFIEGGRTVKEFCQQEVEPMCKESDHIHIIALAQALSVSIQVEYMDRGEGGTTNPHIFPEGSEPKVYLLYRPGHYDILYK", "method_in_brief": "as §1"}, "[8]": {"target": "T4, OTUD4 (UniProt Q01804)", "T4 sequence (whole entry)": "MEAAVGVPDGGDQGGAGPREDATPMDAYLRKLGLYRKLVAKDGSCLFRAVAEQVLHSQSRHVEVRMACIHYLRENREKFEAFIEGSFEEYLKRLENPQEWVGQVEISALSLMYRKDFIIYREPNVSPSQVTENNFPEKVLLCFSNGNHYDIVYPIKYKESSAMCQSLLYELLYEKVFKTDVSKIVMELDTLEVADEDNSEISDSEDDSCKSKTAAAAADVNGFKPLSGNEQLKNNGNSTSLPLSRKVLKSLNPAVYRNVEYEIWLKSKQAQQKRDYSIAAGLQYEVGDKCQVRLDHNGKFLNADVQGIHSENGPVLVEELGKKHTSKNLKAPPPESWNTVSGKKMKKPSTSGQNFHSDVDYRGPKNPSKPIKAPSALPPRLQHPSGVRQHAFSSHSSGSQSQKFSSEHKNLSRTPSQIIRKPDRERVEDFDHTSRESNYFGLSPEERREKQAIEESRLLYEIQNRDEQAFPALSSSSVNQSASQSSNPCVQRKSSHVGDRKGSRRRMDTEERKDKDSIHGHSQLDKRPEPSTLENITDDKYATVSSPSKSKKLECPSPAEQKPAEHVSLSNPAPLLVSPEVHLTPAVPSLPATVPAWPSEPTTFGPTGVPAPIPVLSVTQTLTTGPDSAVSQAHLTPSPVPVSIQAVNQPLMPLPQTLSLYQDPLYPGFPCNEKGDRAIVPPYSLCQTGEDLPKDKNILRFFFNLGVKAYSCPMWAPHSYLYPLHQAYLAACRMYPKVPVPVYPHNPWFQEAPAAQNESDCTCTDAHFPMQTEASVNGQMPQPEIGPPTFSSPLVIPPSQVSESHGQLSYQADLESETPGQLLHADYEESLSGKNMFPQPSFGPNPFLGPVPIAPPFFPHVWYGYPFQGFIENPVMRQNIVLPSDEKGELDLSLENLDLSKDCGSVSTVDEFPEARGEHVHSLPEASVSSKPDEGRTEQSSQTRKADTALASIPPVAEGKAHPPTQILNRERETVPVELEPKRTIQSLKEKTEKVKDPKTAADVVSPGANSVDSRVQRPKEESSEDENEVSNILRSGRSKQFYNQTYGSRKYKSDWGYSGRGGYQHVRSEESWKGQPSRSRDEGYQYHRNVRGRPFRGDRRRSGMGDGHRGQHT", "method_in_brief": "as §1"}, "[9]": {"target": "T5, OTUD5 (UniProt Q96G74)", "T5 sequence (whole entry)": "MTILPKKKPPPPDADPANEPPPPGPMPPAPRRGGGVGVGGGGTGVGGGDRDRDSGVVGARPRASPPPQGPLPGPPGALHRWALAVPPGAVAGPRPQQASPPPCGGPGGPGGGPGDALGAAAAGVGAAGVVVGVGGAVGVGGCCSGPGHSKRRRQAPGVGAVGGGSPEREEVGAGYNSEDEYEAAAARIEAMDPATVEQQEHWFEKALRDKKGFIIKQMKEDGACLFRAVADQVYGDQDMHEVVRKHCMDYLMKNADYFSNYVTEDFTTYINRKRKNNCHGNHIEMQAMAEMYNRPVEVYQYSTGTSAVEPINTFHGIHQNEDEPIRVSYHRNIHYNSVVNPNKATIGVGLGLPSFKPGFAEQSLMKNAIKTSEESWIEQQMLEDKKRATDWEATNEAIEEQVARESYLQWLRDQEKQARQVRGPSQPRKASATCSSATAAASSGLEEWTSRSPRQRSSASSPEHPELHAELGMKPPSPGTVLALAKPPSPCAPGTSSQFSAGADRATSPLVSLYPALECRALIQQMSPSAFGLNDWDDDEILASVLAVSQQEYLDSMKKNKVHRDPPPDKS", "method_in_brief": "as §1"}},
  "note": "Values without a mark were called inactive.",
  "data": [
    {"smiles": "O=C(CCl)Nc1nc(-c2cccs2)cs1", "values": [
      {"measurement": "log2 ratio of Biotin-Ahx-Ub-VS probe labelling", "setting": "[1]", "result": 0.184},
      {"measurement": "log2 ratio of Biotin-Ahx-Ub-VS probe labelling", "setting": "[2]", "result": -0.6},
      {"measurement": "log2 ratio of Biotin-Ahx-Ub-VS probe labelling", "setting": "[3]", "result": "-3.09 (active)"},
      {"measurement": "log2 ratio of Biotin-Ahx-Ub-VS probe labelling", "setting": "[4]", "result": -0.0224},
      {"measurement": "log2 ratio of Biotin-Ahx-Ub-VS probe labelling", "setting": "[5]", "result": 0.216},
      {"measurement": "log2 ratio of Biotin-Ahx-Ub-VS probe labelling", "setting": "[6]", "result": -0.186},
      {"measurement": "log2 ratio of Biotin-Ahx-Ub-VS probe labelling", "setting": "[7]", "result": 0.196},
      {"measurement": "log2 ratio of Biotin-Ahx-Ub-VS probe labelling", "setting": "[8]", "result": -0.708},
      {"measurement": "log2 ratio of Biotin-Ahx-Ub-VS probe labelling", "setting": "[9]", "result": -0.636}
    ]}
  ]
}
